Records with an inconclusive call do not appear. Unmarked numbers belong to inactive results. Calls come from the whole dose curve; as a rule, active = well fitted activation curve with a large enough effect; inconclusive = small, poorly fitted or top-dose-only effect; inactive = flat fitted curve, though single readings scatter. Where a SMILES comes first, the peptide text is derived from it. [ ]: non-standard residue; d: D form. PhLac = O=C(O)[CH](O)Cc1ccccc1; NMeV = CN[CH](C(=O)O)C(C)C

A short description of this assay: Primary redox qHTS assay for identification of artifact compounds. (AID 1845223).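 Note: 0% = DMSO and 100% = reference compound.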 As to conditions: Amplex Red/HRP redox cycling with DTT, fluorescence; series mostly up to 53.8 µM; redox activity (% of DA3003): at the top concentration. Summed up: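 Amplex Red (25 uM) and HRP (250 mU/mL) in HBSS, with compounds for 15 min, then 250 uM DTT for 30 min, room temperature, dark. Fluorescence 525/598 nm read; normalized to DMSO and 10 uM DA3003; Hill fit.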
For the molecule `CCCCS(=O)(=O)Nc1ncnc(OCCOc2ncc(Br)cn2)c1-c1ccc(Br)cc1`, the “redox activity (% of DA3003)” value is 11.7%.
The result for `CC(=O)[C@@H]1CC[C@]2(C(=O)O)CC[C@]3(C)C(CCC4[C@@]5(C)CC[C@H](O)C(C)(C)C5CC[C@]43C)C12` (some centres not stated) reads -2.66% [at 25.6 µM].
Turning to `C=C1[C@H]2CC[C@]3(O)[C@@](CC[C@@H]4[C@](C)(C(=O)O)CCC[C@]43C)(C2)[C@H]1OC(=O)/C(C)=C\C`, the “redox activity (% of DA3003)” value was 3.94% [at 25.6 µM].
The figure for `O=C(O[C@H]1[C@@H]2C[C@@H]3OC[C@@](O)([C@H]2[C@H](O[C@@H]2O[C@H](CO)[C@@H](O)[C@H](O)[C@H]2O)O3)[C@@H]1O)c1ccccc1` is -1.02% [at 25.6 µM]; for `CC1NC(=O)C(Cc2c[nH]c3ccccc23)NC1=O` (configuration not stated) it is -8.18%.
Turning to `O=C(C1CC1)N1CC[C@@H](Cc2n[nH]c(=O)n2-c2ccc(-c3ccc4occc4c3)cc2)C1`, the “redox activity (% of DA3003)” value was 15.9% [at 25.6 µM].
The result for `O=C(O)c1cnn(-c2nc3cc(OC(F)(F)F)c(Cl)cc3[nH]2)c1` reads -3.22%; that for `CC1=CC(=O)CC(C)(C)C1CCC(C)OC1OC(COC(=O)c2cc(O)c(O)c(O)c2)C(O)C(O)C1O` (configuration not stated), -2.9% [at 25.6 µM]; that for `C[C@H]1[C@H](C)CC[C@]2(C(=O)O)CC[C@]3(C)C(=CC[C@@H]4[C@@]5(C)C[C@@H](O)[C@H](O)[C@@](C)(CO)[C@@H]5CC[C@]43C)[C@H]12`, -2.31%.
As to `C=CC(C)(C)C12CC3C(=O)NC(Cc4cnc[nH]4)C(=O)N3C1Nc1ccccc12` (configuration not stated), the “redox activity (% of DA3003)” value is -2.82%.
The result for `CC(C)C(C(=O)N1CCCC1C(=O)O)N(C)C(=O)C(O)Cc1ccccc1` (configuration not stated) (H-[PhLac]-[NMeV]-Pro-OH; configuration not given here) reads 1.65%.
In the case of `CC1=C2CC3OC3(C)CCC3OC3(C)CC2OC1=O` (configuration not stated), the “redox activity (% of DA3003)” value is -10.8%.
In the case of `CC(C)(O)c1ccc2c(c1)C(=O)CC1[C@](C)(CO)CCC[C@]21C` (some centres not stated), the “redox activity (% of DA3003)” value is 4.67%.
The result for `CCc1cc2c(=O)c(-c3nc4ccccc4s3)coc2c(CN2CCCCC2)c1O` reads -1.02% [at 25.6 µM].
Turning to `C=C1C(=O)O[C@H]2[C@H]1[C@@H](OC(=O)C(C)CO)C[C@@]1(C)[C@H](O)CCC(=O)[C@H]21` (some centres not stated), the “redox activity (% of DA3003)” value is -13.5%.
The figure for `COc1cc(/C=C/C(=O)OC2[C@H](O)CC(O)(C(=O)O)C[C@H]2O)ccc1O` (some centres not stated) is -0.269%; for `CC/C=C/CC1=C(CCCCCCCC(=O)O)CCC1=O` it is 0.776%.
For `N#CCc1ccc(O)cc1O[C@@H]1O[C@H](CO)[C@@H](O)[C@H](O)[C@H]1O`, the “redox activity (% of DA3003)” value was -10.7%.
On to `C/C(=C\CCC(C)(O)c1ccc(C)cc1)C(=O)O` (configuration not stated), for which the “redox activity (% of DA3003)” value is 17.8%.
The result for `CCOc1nc2cccc(C(=O)OCc3oc(=O)oc3C)c2n1Cc1ccc(-c2ccccc2-c2noc(O)n2)cc1` reads 10.6%; that for `CC1(C)C(=O)C(C)(C)c2cc(C(=O)Nc3ccc(C(=O)O)cc3)ccc21`, -2.65%.
Regarding `COC1CCCC/C(C)=C/C2C=C(C)C(C)C3C(CC(C)C)NC(=O)C23C(=O)C1` (configuration not stated), the “redox activity (% of DA3003)” value is 11.3% [at 25.6 µM].
`Cc1cc(C)c(S(=O)(=O)N(Cc2ccc(-c3cccc(S(C)(=O)=O)c3)cc2)Cc2ccc(C(F)(F)F)o2)c(C)c1`: the “redox activity (% of DA3003)” value was -7.18%.
Regarding `OCC1OC(Oc2cc(O)c3c(c2)OC(c2ccc(O)cc2)C(O)C3)C(O)C1O` (configuration not stated), the “redox activity (% of DA3003)” value is -8.7% [at 25.6 µM].
The figure for `CC(=O)O[C@H](C[C@@H](C)[C@H]1C(=O)[C@H](O)[C@@]2(C)[C@@H]3CCC4C(C)(C)[C@@H](O[C@@H]5OC[C@H](O)[C@H](O)[C@H]5O)CC[C@@]45C[C@@]35CC[C@]12C)[C@@H]1OC1(C)C` (some centres not stated) is 19% [at 25.6 µM]; for `COc1cc(CCc2ccccc2)c(C(=O)O)c2c1CC(C(C)(C)O)O2` (configuration not stated) it is 10.9%.
The result for `C=C1C2(CCC(=O)OC2(C)C)CC(OC(=O)/C(C)=C/C)C2(C)C13OC14C(=O)OC(C)(C(=O)C12C(=O)OC4C)C3OC(C)=O` (configuration not stated) reads -1.57% [at 25.6 µM]; that for `COc1cc(C)c(C(=O)O[C@H]2[C@@H](O)[C@H](n3ccc(=O)[nH]c3=O)O[C@@H]2CO)c(OC)c1`, -14.7% [at 25.6 µM].
The result for `OC[C@H]1O[C@@H](Oc2ccc3c(c2)OC[C@H]2c4cc5c(cc4O[C@@H]32)OCO5)[C@H](O)[C@@H](O)[C@@H]1O` reads -1.87% [at 25.6 µM]; that for `CC1=CCC2C(C)(CO)CCCC2(CO)C1CO` (configuration not stated), 6.27%; that for `CC1OC(O[C@H]2[C@@H](O)C[C@@]3(C)C([C@H](O)C[C@]4(C)C3CC=C3C5CC(C)(C)CC[C@]5(C(=O)OC5OC(CO)C(O)C(O)C5OC5OCC(OC6OCC(OC7OCC(O)C(O)C7O)C(O)C6O)C(OC6OCC(O)(CO)C6O)C5O)CC[C@]34C)[C@]2(C)CO)C(O)C(O)C1O` (some centres not stated), 1.03% [at 11.5 µM].
As for `Cc1cc(Nc2ncc(Cl)c(Nc3ccccc3S(=O)(=O)C(C)C)n2)c(OC(C)C)cc1C1CCNCC1`, the “redox activity (% of DA3003)” value was 11.7%.

Source of the values: PubChem BioAssay (NCATS).
